Compounds with a hit are over-represented: about 18% of the library has one in this group of screens.
TDP1 cell CPT: growth inhibition of DT40 Tdp1-/-;hTDP1 cells with camptothecin (screen for TDP1 inhibitors). chicken DT40 Tdp1-/-;hTDP1 cells + 20 nM CPT, ATP luminescence, 48 h. Potency, µM (titrated, usually from 46.2 µM), for inactives: top-dose activity change, negative = growth inhibition, hits mostly inhibitors. 420,000 compounds, 12% hits. AID 686979; further: nearly all actives have a fitted effect of over 55% in size
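Chicken DT40 Tdp1-/- cells complemented with human TDP1, 400 cells/well, exposed to compounds plus 20 nM camptothecin for at least 48 h at 37 C; viability read as ATP content by CellTiter-Glo luminescence.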
VDR inhibitor: inhibitors of human vitamin D receptor; P11473; 400,000 compounds, 0.93% hits; VDR-SRC2-3 peptide fluorescence polarization, 2 h; Potency, µM, inactives show max response, negative = inhibition, usual class: inhibitors
Target sequence (P11473 whole entry, looked up): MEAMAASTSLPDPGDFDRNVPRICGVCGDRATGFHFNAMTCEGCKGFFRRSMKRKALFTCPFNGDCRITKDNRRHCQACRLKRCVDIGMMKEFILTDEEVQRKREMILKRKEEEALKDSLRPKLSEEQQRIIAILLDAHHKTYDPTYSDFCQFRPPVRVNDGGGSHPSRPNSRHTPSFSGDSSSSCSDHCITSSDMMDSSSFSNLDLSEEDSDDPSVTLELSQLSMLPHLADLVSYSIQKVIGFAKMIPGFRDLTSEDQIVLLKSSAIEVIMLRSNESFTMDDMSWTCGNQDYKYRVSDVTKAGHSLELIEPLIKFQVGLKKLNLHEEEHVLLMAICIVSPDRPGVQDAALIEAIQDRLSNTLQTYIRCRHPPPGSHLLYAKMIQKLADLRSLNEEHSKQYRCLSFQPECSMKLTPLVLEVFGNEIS
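Fluorescence polarization assay of small-molecule disruption of VDR binding to coregulator peptide SRC2-3. Compounds and controls pin-transferred, then read after 2 h incubation at ambient room temperature.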
TDP1 inh: TDP1 (human) enzyme inhibition; Q9NUW8; AID 485290; 350,000 compounds, 0.28% hits; recombinant TDP1, AlphaScreen DNA substrate cleavage; Potency, µM (top dose mostly 130 µM), without a hit: top-dose activity change, negative = inhibition, hits mostly inhibitors; further: nearly all actives have a fitted effect of over 40% in size
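E. coli-derived human Tdp1, 1 nM final. Cpd preinc 15 min RT; substrate 15 nM final, 5 min RT; AS bead mix 10 ug/ml final, 10 min RT. Signal loss = tyrosine-FITC cleavage. No-enzyme wells = max signal.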
GCN5L2 inh: blocks human GCN5L2 histone acetyltransferase | Q92830 | Potency, µM (doses to about 58.9 µM), for the others: at the top dose activity change, negative = inhibition, hits mostly inhibitors | AID 504327 | GCN5L2 HAT assay, ThioGlo1 CoA-SH fluorescence | 390,000 compounds, 0.21% hits
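GCN5L2 (20 nM) in 50mM HEPES pH 7.5, 0.1mM EDTA, 0.01% Tween-20 preincubated 15 min with compounds at room temperature. Reaction started with H3(1-25) 75uM, acetyl-CoA 70uM, ThioGlo1 50uM; CoA-thiol fluorescence (Ex340/Em540) read at 0 and 20 min.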
PLK1 PBD inh: PLK1 (human) polo-box domain binding inhibition; 360,000 compounds, 2.8% hits; P53350; Potency, µM, inactives show max response, negative = inhibition, actives largely listed as inhibitors; Plk1 PBD binding of FITC phosphopeptide, fluorescence polarization; further: series mostly up to about 57 µM; nearly all actives have a fitted effect of over 65% in size
TDP1 cell noCPT: qHTS for Inhibitors of human tyrosyl-DNA phosphodiesterase 1 (TDP1): qHTS in cells in absence of CPT; AID 686978, 2013; DT40 Tdp1-/- hTDP1 cells, no CPT, ATP luminescence, 48 h; Potency, µM (titrated, usually from 46.2 µM), for inactives: at the top dose activity change, negative = growth inhibition, hits mostly inhibitors; 420,000 compounds, 15% hits; further: nearly all actives have a fitted effect of over 55% in size
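Stably hTDP1-transfected Tdp1-null chicken DT40 cells were treated with library compounds minus camptothecin and grown for at least 48 hr at 37 °C, after which cellular ATP was quantified by luminescence.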
* = called active by the depositor; [ ] = remark or other dose. The call rests on the fitted dose curve; in most records, active means well fitted curve in the direction sought with a large enough effect; inconclusive means small, poorly fitted or top-dose-only effect, or another doubt; inactive means no such curve, though single readings can be large; an effect the other way counts as inactive or inconclusive. On the % scale 0 is the no-effect control and ±100 the full control effect; potency means the concentration at half of the fitted maximal effect.

How did CCCCN(CCCC)S(=O)(=O)c1ccc(NC(=O)Cc2cccs2)cc1 do in these assays?
TDP1 cell CPT: inconclusive; VDR inhibitor: -2%; TDP1 inh: -2%; GCN5L2 inh: inconclusive; PLK1 PBD inh: 2%; TDP1 cell noCPT: 21µM*

What do the screens show for `COc1ccc(C(=O)c2ccc(Cl)cc2)cc1`?
TDP1 cell CPT: -12%; VDR inhibitor: 2%; TDP1 inh: 2%; GCN5L2 inh: -4%; PLK1 PBD inh: 0%; TDP1 cell noCPT: inconclusive

Results for COc1ccc(NC(=O)CSc2nc(O)cc(=O)[nH]2)c(OC)c1 ?
TDP1 cell CPT: inconclusive; VDR inhibitor: inconclusive; GCN5L2 inh: 11%; PLK1 PBD inh: 24µM*; TDP1 cell noCPT: inconclusive

What do the screens show for `CCCCOC(=O)c1ccc(-n2nnc3c(sc4nc(C)cc(C)c43)c2=O)cc1`?
TDP1 cell CPT: -22%; VDR inhibitor: 17%; TDP1 inh: 5%; GCN5L2 inh: 3%; TDP1 cell noCPT: inconclusive

What do the screens show for `Cc1ccc(C)n1-c1ccc(C(=O)NN)cc1`?
TDP1 cell CPT: 7.3µM*; VDR inhibitor: inconclusive; TDP1 inh: 4%; GCN5L2 inh: -15%; PLK1 PBD inh: 3µM*; TDP1 cell noCPT: 21µM*

What do the screens show for `COCCNc1nc(-c2ccoc2)nc2ccccc12`?
TDP1 cell CPT: inconclusive; VDR inhibitor: 0%; GCN5L2 inh: -9%; TDP1 cell noCPT: -20%

What do the screens show for `CC(=O)c1ccc(NC(=O)Nc2ccc3snnc3c2)cc1`?
TDP1 cell CPT: 12µM*; VDR inhibitor: 8%; TDP1 inh: -3%; GCN5L2 inh: -26%; TDP1 cell noCPT: 21µM*

How did CC1(C)CC(=O)c2cc(C(=O)Nc3cccc4ccccc34)c(=O)[nH]c2C1 do in these assays?
TDP1 cell CPT: inconclusive; TDP1 cell noCPT: 16µM*

How did CCOc1cc(CNc2ccc3c(c2)CCC3)ccc1O do in these assays?
TDP1 cell CPT: inconclusive; VDR inhibitor: -10%; TDP1 inh: 6%; GCN5L2 inh: -12%; PLK1 PBD inh: inconclusive; TDP1 cell noCPT: 23µM*

How did CCCCC1=CC2=C(c3ccco3)C(=O)C(C)(OC(=O)c3ccc(OC)cc3)C(=O)C2=CN1C1CC1 (stereo not given) do in these assays?
TDP1 cell CPT: inconclusive; VDR inhibitor: inconclusive; TDP1 inh: 14%[12.3 µM]; GCN5L2 inh: -6%; PLK1 PBD inh: -12%; TDP1 cell noCPT: -24%

Results for CCC1CN(CC(=O)NCc2n[nH]c3c2CCCCC3)Cc2cc(OC)ccc2O1 (stereo not given) ?
TDP1 cell CPT: 17%[9.04 µM]; TDP1 cell noCPT: inconclusive

Results for CCN(CC)S(=O)(=O)c1ccc2[nH]cc(C(=O)NCCN3CCCCCC3)c(=O)c2c1 ?
TDP1 cell CPT: -11%; VDR inhibitor: -11%; TDP1 inh: 8%; GCN5L2 inh: 0%; PLK1 PBD inh: -5%; TDP1 cell noCPT: -19%

What do the screens show for `COC(=O)c1scc(-c2ccc(C)cc2)c1S(=O)(=O)N1CCN(c2ccccc2F)CC1`?
TDP1 cell CPT: 13µM*; VDR inhibitor: 5%; TDP1 inh: -2%; GCN5L2 inh: -3%; TDP1 cell noCPT: 18µM*

What do the screens show for `CCOC(=O)c1c(NC(=O)c2cc(Cl)ccc2Cl)sc2c1CCCC2`?
TDP1 cell CPT: -8%; VDR inhibitor: -29%; TDP1 inh: -5%[12.3 µM]; GCN5L2 inh: 2%; TDP1 cell noCPT: -7%

How did COc1ccc(N(C)S(=O)(=O)c2cccc(C(=O)NC3CCCCCC3)c2)cc1 do in these assays?
TDP1 cell CPT: -29%; VDR inhibitor: -10%; TDP1 inh: -1%; GCN5L2 inh: 0%; PLK1 PBD inh: -6%; TDP1 cell noCPT: inconclusive

How did COc1ccc(CN2C(=O)/C(=C/c3ccc(-c4ccc(Cl)c(C(=O)O)c4)o3)SC2=S)cc1 do in these assays?
TDP1 inh: -5%; GCN5L2 inh: -9%

How did COc1ccc(Nc2c3c(nc4nncn24)CCC3)cc1Cl do in these assays?
TDP1 cell CPT: 18µM*; VDR inhibitor: 12%; TDP1 inh: 5%; GCN5L2 inh: 1%; TDP1 cell noCPT: 21µM*

What do the screens show for `COc1cc(NC(=O)CNS(=O)(=O)c2cccs2)cc(OC)c1OC`?
TDP1 cell CPT: -3%; VDR inhibitor: 13%; TDP1 inh: 4%; GCN5L2 inh: -4%; TDP1 cell noCPT: -22%

What do the screens show for `Cc1ccc(C(=O)c2cn(Cc3cc(C)ccc3C)c3nc(C)ccc3c2=O)cc1`?
TDP1 cell CPT: inconclusive; VDR inhibitor: 6%; TDP1 inh: 2%; GCN5L2 inh: -8%; TDP1 cell noCPT: 21µM*

What do the screens show for `COc1ccc(-c2[nH]ncc2CN2CCC(O)(c3ccc(Cl)cc3)CC2)cc1`?
TDP1 cell CPT: inconclusive; VDR inhibitor: 13%; TDP1 inh: 9%; GCN5L2 inh: 2%; PLK1 PBD inh: 5%; TDP1 cell noCPT: 10µM*

How did Cc1nc2cnc(OCc3ccccc3)nc2n(Cc2ccc(F)cc2)c1=O do in these assays?
TDP1 cell CPT: 3%; VDR inhibitor: 3%; GCN5L2 inh: -17%; TDP1 cell noCPT: -12%

Results for C=C1NN(Cc2ccccc2)C(=O)N1c1ccc(OC)cc1 ?
TDP1 cell CPT: 8%; TDP1 cell noCPT: -17%

What do the screens show for `CCCN1CCN(CC2=C(C(=O)OCC)C(c3ccc(OC(C)C)cc3)NC(=O)N2)CC1` (stereo not given)?
TDP1 cell CPT: inconclusive; VDR inhibitor: -21%; TDP1 inh: -2%; GCN5L2 inh: 2%; TDP1 cell noCPT: inconclusive

Results for O=c1c2sc3ccccc3c2n(Cc2ccccc2)c(=O)n1Cc1ccccc1 ?
TDP1 cell CPT: -2%; VDR inhibitor: -1%; TDP1 inh: 4%; GCN5L2 inh: -2%; TDP1 cell noCPT: -22%

What do the screens show for `O=C(CN1C(=O)N/C(=C\c2ccccc2OCc2ccc(C(=O)O)cc2)C1=O)Nc1ccc(F)cc1`?
TDP1 cell CPT: 21%; VDR inhibitor: 8%; TDP1 inh: 8%[0.0935 µM]; GCN5L2 inh: -6%; PLK1 PBD inh: -21%; TDP1 cell noCPT: -8%

What do the screens show for `CC(=O)Nc1cccc(NC(=O)CSc2ncc(-c3ccccc3)[nH]2)c1`?
TDP1 cell CPT: -26%; VDR inhibitor: -4%; TDP1 inh: 5%; GCN5L2 inh: -4%; PLK1 PBD inh: -7%; TDP1 cell noCPT: -29%
